In assay [1] the test system is PRMT1 (protein arginine N-methyltransferase 1). The experiment in a line: small molecules binding arginine methyltransferase PRMT1 – biochemical, small-molecule microarray, 635 nm fluorescence, primary screen (AID 1088).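 Note: binding of Prmt1 protein to compounds spotted on small-molecule microarray slides.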 As to conditions: higher = more signal.
Assay [2] can be described thus: growth effects on S. cerevisiae YJM789 – YJM789 clinical isolate, OD600, 24 h, basal, primary screen (AID 1089).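 Note: growth of clinical yeast isolate S. cerevisiae YJM 789 seeded 1000 cells per well; test concentration not given here.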 As to conditions: higher = more signal, called active from +8 up or from −8 down.
Assay [3] can be described thus: S. pombe growth modifiers, basal conditions – strain 972, OD600, 24 h, no modulator, primary screen (AID 1090).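 Note: basal condition with compound alone and no growth modifier present; test concentration not given here.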 As to conditions: S. pombe 972 growth, higher = more signal, called active from +8 up or from −8 down.
A short description of assay [4]: budding yeast growth modifiers under rapamycin – strain BY4716, OD600, 96 h, primary screen (AID 1091). Note: test concentration not given here. Particulars: S. cerevisiae BY4716 + rapamycin, higher = more signal, called active from +8 up or from −8 down.
The target in assay [5] is Torsin-1A-interacting protein 2 (Homo sapiens) (UniProt Q8NFQ8). The experiment in a line: small molecules binding lysate-expressed LULL1 – cell lysate, human LULL1 lysate, 635/667 nm fluorescence, primary screen (AID 1092).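 Note: probe is lysate of COS7 cells overexpressing human LULL1; score merges per-feature 667 nm fluorescence with signal-to-noise.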 Particulars: small-molecule microarray, hLULL1 lysate binding, 635 nm fluorescence; higher = more signal.
A short description of assay [6]: optical density change of DRC41 E. coli – strain DRC41, OD650, 24 h, E. coli filamentation project, primary screen (AID 1093).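 Note: MC1000 strain lacking acrAB efflux and sulA so SOS filamentation is blocked; test concentration not given here.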 As to conditions: E. coli DRC41 growth, higher = more signal, called active from +8 up or from −8 down.
Assay [7] can be described thus: probe aLefty2 binding to arrayed compounds – biochemical, biotinylated probe, 635/667 nm fluorescence, primary screen (AID 1094).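 Note: score merges spot fluorescence near 667 nm with spot signal-to-noise ratio.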 Particulars: small-molecule microarray, higher = more signal.
The test system of assay [8] is Noggin (protein binding on small-molecule microarray). The experiment in a line: small molecules binding Noggin protein – biochemical, 635/667 nm fluorescence, primary screen (AID 1095).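 Note: score merges 667 nm feature fluorescence with signal to noise over triplicate slides.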 As to conditions: 635 nm fluorescence, higher = more signal.
In assay [9] the target is Neurogenic locus notch homolog protein 3 (Homo sapiens) (UniProt Q9UM47). The experiment in a line: small molecules binding NOTCH3 protein – biochemical, 635/667 nm fluorescence, primary screen (AID 1096). As to conditions: small-molecule microarray, 635 nm fluorescence, higher = more signal.
Assay [10] in a line: probe aEGFR binding to arrayed compounds – biochemical, biotinylated probe, 635/667 nm fluorescence, primary screen (AID 1097).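 Note: probe is a biotinylated anti-EGFR antibody binding compounds printed on slides; score combines fluorescence near 667 nm and signal to noise of each spot.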 As to conditions: small-molecule microarray, higher = more signal.
Assay [11] has as its system Plasmodium falciparum Sir2 (PF13_0152, Sir2A). The experiment in a line: Plasmodium falciparum Sir2A binding compounds – biochemical, small-molecule microarray, 635 nm fluorescence, primary screen (AID 1098).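 Note: score merges spot fluorescence intensity with its signal-to-noise ratio.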 Particulars: fluorescence 635 nm, higher = more signal.
Assay [12] in a line: probe aDKK1 binding to arrayed compounds – biochemical, biotinylated probe, 635/667 nm fluorescence, primary screen (AID 1099).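 Note: score merges 667nm spot fluorescence with signal to noise across triplicate slides; reference of the scale not given here.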 Particulars: small-molecule microarray, higher = more signal.
A short description of assay [13]: probe aCHRDL2 binding to arrayed compounds – biochemical, biotinylated probe, 635/667 nm fluorescence, primary screen (AID 1100). Particulars: small-molecule microarray, higher = more signal.
A short description of assay [14]: change in splice reporter luminescence, either direction, cell-based, HEK293, spliceosome inhibition project, primary screen (AID 1101).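 Note: HEK293 cells carrying a splicing-competent luciferase reporter gene; test concentration not given here.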 As to conditions: HEK293 splicing luciferase reporter, 24 h, higher = more signal, called active from +8 up or from −8 down. On the technique in general: A reporter such as luciferase makes a cellular process visible.
Assay [15] addresses Fibroblast growth factor 10 (Homo sapiens) (UniProt O15520). The experiment in a line: compounds binding fibroblast growth factor 10 – biochemical, small-molecule microarray, 635 nm fluorescence, primary screen (AID 1102). Particulars: FGF10 binding, fluorescence 635 nm, higher = more signal.
The test system of assay [16] is glycogen synthase kinase-3 (GSK3A per assay name; protocol says GSK3B). The experiment in a line: compounds binding glycogen synthase kinase-3 – biochemical, small-molecule microarray, 635 nm fluorescence, GSK3A, primary screen (AID 1103). Note: the record names both GSK3A and GSK3B. Particulars: fluorescence 635 nm, higher = more signal.
The target in assay [17] is Epidermal growth factor receptor (Homo sapiens) (UniProt P00533). The experiment in a line: compounds binding epidermal growth factor receptor – biochemical, small-molecule microarray, 635 nm fluorescence, primary screen (AID 1104).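 Note: score merges 667 nm emission intensity with spot signal to noise over triplicate slides.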 Particulars: EGFR binding, higher = more signal.
Assay [18] addresses Follistatin-related protein 3 (Homo sapiens) (UniProt O95633). The experiment in a line: compounds binding follistatin-related protein 3 – biochemical, small-molecule microarray, 635 nm fluorescence, primary screen (AID 1105).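 Note: score merges emission near 667 nm and signal to noise per printed spot across three slides.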 As to conditions: FSTL3 binding, higher = more signal.
Assay [19] addresses Dickkopf-related protein 1 (Homo sapiens) (UniProt O94907). The experiment in a line: small molecules binding DKK1 protein – biochemical, small-molecule microarray, 635 nm fluorescence scan, primary screen (AID 1106).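 Note: score merges emission near 667 nm with signal to noise over three replicate slides.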 As to conditions: higher = more signal.
Assay [20] has as its system Inhibin beta A chain (activin A). The experiment in a line: small molecules binding activin A – biochemical, small-molecule microarray, 635 nm fluorescence scan, primary screen (AID 1107).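 Note: mouse activin A protein probed at 4.33 µg/mL on printed slides; score merges bound-protein fluorescence near 667 nm with spot signal-to-noise.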 Particulars: INHBA, higher = more signal.

Calls of active or inactive are those of the source.

Chain of Fibroblast growth factor 10 (Homo sapiens) (O15520 whole entry, looked up): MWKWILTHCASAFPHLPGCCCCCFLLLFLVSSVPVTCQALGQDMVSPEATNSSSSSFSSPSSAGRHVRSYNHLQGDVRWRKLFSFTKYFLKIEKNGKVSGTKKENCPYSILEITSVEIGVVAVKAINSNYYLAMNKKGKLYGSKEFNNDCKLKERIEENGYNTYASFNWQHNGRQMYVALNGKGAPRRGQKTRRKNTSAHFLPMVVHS
Chain of Torsin-1A-interacting protein 2 (Homo sapiens) (Q8NFQ8 whole entry, looked up): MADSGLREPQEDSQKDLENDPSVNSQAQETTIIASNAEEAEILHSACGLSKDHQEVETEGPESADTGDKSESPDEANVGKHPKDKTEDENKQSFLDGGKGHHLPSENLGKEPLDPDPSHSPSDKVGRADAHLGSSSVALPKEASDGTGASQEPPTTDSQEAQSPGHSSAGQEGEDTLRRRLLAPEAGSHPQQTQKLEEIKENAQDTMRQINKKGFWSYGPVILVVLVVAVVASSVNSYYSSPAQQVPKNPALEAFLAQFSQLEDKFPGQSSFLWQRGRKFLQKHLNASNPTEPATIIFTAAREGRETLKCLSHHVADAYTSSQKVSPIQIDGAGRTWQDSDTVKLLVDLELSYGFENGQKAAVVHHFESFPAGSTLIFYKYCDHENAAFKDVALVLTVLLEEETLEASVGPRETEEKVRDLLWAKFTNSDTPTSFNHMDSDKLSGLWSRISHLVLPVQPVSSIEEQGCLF
Chain of Epidermal growth factor receptor (Homo sapiens) (P00533 whole entry, looked up): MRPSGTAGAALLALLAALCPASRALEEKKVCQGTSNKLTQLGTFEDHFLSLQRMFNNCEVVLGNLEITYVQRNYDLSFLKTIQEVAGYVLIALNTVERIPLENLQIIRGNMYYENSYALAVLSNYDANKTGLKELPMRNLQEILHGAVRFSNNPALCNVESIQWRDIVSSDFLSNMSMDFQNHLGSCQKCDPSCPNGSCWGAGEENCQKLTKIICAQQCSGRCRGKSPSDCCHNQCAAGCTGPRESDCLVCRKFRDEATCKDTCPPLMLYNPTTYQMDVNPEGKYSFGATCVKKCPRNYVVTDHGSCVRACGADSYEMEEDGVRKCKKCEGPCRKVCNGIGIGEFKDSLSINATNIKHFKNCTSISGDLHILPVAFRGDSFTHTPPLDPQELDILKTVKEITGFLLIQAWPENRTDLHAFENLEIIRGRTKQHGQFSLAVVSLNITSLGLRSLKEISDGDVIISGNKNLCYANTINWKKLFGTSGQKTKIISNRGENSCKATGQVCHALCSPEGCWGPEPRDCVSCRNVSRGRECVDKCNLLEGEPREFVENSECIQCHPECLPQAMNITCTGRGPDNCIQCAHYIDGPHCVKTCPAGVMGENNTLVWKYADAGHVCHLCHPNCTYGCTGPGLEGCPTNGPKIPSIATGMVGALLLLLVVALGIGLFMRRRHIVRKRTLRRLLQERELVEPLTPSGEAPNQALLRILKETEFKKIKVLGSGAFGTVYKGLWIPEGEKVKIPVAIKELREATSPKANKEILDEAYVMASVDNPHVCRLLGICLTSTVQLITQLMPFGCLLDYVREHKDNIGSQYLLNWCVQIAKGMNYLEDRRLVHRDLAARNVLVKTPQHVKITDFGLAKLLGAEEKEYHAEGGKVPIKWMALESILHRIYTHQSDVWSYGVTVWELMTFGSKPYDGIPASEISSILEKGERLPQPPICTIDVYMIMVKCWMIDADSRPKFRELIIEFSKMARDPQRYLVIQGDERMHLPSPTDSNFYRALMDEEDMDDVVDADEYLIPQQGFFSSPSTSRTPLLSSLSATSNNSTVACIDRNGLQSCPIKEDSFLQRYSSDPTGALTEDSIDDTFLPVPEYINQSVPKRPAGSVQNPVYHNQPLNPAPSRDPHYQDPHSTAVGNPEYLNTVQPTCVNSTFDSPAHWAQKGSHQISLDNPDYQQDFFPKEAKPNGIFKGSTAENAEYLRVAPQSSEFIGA
Chain of Neurogenic locus notch homolog protein 3 (Homo sapiens) (Q9UM47 whole entry, looked up): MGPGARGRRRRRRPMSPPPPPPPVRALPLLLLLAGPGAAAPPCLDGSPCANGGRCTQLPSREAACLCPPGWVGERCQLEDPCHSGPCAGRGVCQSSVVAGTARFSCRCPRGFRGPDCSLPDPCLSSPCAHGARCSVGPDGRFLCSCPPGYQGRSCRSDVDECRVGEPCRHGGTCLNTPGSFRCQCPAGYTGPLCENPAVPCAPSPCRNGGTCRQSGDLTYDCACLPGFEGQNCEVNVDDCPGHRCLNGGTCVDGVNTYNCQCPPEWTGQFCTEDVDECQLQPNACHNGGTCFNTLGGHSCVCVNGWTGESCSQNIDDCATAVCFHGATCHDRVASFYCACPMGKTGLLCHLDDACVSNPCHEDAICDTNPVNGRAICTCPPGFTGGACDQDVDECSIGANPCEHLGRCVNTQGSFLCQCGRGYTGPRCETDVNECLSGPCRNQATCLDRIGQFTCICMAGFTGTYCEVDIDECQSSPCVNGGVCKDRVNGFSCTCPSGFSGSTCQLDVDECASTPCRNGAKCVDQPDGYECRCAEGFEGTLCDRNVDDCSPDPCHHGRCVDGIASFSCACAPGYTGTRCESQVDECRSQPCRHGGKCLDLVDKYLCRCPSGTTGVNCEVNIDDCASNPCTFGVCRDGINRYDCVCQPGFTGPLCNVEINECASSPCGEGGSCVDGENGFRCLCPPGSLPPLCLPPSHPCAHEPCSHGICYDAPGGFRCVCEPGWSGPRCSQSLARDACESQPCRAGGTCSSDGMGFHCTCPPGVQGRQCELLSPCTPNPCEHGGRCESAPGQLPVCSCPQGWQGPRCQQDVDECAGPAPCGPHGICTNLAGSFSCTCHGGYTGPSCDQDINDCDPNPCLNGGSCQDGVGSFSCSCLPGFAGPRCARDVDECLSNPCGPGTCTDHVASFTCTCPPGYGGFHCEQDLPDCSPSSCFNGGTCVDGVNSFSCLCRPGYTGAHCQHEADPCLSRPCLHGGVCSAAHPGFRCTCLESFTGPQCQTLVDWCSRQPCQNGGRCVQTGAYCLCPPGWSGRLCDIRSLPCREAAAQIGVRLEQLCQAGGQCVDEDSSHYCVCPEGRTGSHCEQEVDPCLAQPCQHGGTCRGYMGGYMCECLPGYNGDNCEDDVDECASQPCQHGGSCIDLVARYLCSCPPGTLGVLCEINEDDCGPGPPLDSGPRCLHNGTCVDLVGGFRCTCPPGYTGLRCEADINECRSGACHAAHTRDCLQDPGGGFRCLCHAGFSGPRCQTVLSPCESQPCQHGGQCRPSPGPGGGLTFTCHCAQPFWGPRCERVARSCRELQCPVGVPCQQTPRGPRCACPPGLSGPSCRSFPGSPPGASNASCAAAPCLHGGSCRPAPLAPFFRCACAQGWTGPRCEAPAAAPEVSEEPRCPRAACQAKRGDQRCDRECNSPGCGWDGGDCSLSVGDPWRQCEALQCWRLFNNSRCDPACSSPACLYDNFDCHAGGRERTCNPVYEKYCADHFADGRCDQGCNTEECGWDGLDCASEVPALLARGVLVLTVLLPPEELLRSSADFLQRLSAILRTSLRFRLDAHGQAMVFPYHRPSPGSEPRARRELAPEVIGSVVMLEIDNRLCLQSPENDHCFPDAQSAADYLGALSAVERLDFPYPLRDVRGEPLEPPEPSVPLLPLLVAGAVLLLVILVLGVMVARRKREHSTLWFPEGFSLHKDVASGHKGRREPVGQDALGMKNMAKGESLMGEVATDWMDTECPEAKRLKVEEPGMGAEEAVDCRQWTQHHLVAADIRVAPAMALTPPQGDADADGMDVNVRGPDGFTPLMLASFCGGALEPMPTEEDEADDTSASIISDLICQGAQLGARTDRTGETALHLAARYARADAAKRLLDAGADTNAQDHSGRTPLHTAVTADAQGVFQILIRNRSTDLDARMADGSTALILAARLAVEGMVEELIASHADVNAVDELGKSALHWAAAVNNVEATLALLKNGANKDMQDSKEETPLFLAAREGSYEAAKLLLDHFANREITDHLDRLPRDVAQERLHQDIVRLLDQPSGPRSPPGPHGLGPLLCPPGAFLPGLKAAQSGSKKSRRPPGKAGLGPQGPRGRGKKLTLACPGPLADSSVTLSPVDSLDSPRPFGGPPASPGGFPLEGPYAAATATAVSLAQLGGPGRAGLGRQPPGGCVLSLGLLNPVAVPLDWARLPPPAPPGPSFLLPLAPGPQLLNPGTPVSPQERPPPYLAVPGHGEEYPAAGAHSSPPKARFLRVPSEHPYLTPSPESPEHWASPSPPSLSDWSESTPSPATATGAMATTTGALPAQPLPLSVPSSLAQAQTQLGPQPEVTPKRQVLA
Chain of Dickkopf-related protein 1 (Homo sapiens) (O94907 whole entry, looked up): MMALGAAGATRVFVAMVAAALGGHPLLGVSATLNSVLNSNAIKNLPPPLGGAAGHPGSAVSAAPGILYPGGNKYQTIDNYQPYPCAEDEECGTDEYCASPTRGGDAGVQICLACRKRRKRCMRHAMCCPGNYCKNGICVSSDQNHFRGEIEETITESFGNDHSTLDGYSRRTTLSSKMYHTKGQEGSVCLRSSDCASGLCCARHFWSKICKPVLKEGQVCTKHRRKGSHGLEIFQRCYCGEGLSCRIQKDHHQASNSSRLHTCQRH
Chain of Follistatin-related protein 3 (Homo sapiens) (O95633 whole entry, looked up): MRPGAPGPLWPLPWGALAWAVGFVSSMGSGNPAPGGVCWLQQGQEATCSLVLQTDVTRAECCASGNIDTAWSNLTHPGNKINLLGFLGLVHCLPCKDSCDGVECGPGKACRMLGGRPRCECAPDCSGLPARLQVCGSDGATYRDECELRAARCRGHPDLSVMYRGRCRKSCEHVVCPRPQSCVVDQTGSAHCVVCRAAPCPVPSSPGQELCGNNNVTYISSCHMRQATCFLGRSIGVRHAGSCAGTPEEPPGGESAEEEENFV

Turning to `NC(=O)NCC#Cc1ccc2c(c1)[C@]1(C(=O)N2)[C@H](c2ccccc2OCCO)N2[C@H](c3ccccc3)[C@H](c3ccccc3)OC(=O)[C@H]2[C@@H]1C(=O)O`, the composite z-score in assay [1] is 0.507; in assay [5] it was 1.31; in assay [7] it was -0.0201; in assay [8], 0.192; in assay [9], -0.199; in [10], -0.185. The composite z-score in assay [11] is 1.27; in assay [12] it was -0.103; in assay [13], 0.435; in assay [15], -0.0931; in assay [16], -0.397; in assay [17], -0.218. For the same molecule, the composite z-score in [18] is -0.085; in assay [19] it was -0.266; in assay [20] it was 0.894. Besides, the z-score in [2] was 0.798 (inactive); in assay [3] it was -0.602 (inactive); in assay [4] it was -0.675 (inactive); in assay [6] it was 1.4 (inactive); in assay [14] it was -0.724 (inactive).

`CCCNC(=O)[C@@]1(C)c2ccccc2C(=O)N(c2ccc(C)cn2)[C@H]1c1ccc(CO)cc1`: the composite z-score in [1] was -0.266; in assay [5], 3.4; in assay [7], -0.0352; in [8], 0.146; in [9], -0.0421; in [10] it was -0.0828. For the same molecule, the composite z-score is 0.732 in assay [11]; -0.103 in assay [12]; 0.649 in assay [13]; -0.779 in [15]; -0.158 in assay [16]; -0.473 in assay [17]. In addition, the composite z-score in assay [18] is -0.223; in assay [19], -0.126; in assay [20], 0.948. Further, the z-score in [2] is -0.788 (inactive); in assay [3], -0.164 (inactive); in assay [4], -0.145 (inactive); in assay [6], -0.618 (inactive); in assay [14] it was 0.756 (inactive).

With `COc1ccc([Si](C)(C)[C@@H]2[C@@H](CCO)O[C@]3(C(=O)N(Cc4cccc(NC(=O)[C@H](C)O)c4)c4ccccc43)[C@H]2C)cc1`, the composite z-score in assay [1] is 1.54; in assay [5], 2.84; in assay [7], -0.159; in assay [8], 0.474; in [9], 0.662; in assay [10], -0.152. Further, the composite z-score amounted to 1.42 in assay [11]; 1.09 in [12]; 0.0838 in assay [13]; 1.08 in [15]; 1.27 in [16]; 0.0532 in assay [17]. The composite z-score was 0.399 in [18], 0.244 in assay [19] and -0.437 in assay [20]. Further, the z-score in assay [2] is 1.84 (inactive); in assay [3], 0.193 (inactive); in assay [4], 34.6 (active); in assay [6], -0.327 (inactive); in assay [14], -2.89 (inactive).

As for `COc1cc(C(O)C2C=CC3C(=O)N(C)C(=O)C3N2Nc2ccccc2)cc(OC)c1OC` (stereo not given), the composite z-score in assay [1] is 1.33; in assay [5], 3.62; in assay [7], 0.581; in [8], -0.339; in [9], 1.11; in assay [10] it was 0.197. For the same molecule, the composite z-score is 1.66 in assay [11]; 1.22 in [12]; 0.655 in assay [13]; 0.581 in assay [15]; 1.25 in [16]; -0.206 in assay [17]. The composite z-score in assay [18] is 0.595; in [19] it was -0.543; in assay [20], 0.916. Further, the z-score in [2] was 0.0446 (inactive); in assay [3], -0.549 (inactive); in assay [4], -0.299 (inactive); in assay [6] it was 0.238 (inactive); in assay [14], -0.0318 (inactive).

Regarding `COCCOC(=O)N1C(=O)[C@@]2(c3cc(C#CC4=CCCCC4)ccc31)[C@H](C(=O)Nc1nc3ccccc3s1)[C@H]1C(=O)O[C@H](c3ccccc3)[C@H](c3ccccc3)N1[C@@H]2c1ccc(O)cc1`, the composite z-score in assay [1] is 1.55; in assay [5] it was 2.38; in assay [7], -0.0823; in [8], 1.21; in [9] it was 1.07; in [10], -0.0975. For the same molecule, the composite z-score was 0.61 in assay [11]; 0.157 in [12]; -0.0764 in assay [13]; 0.669 in [15]; 1.28 in assay [16]; 0.635 in [17]. The figures for the composite z-score in assay [18], in assay [19] and in assay [20] were 0.918, 1.11 and 0.872, respectively. The z-score was 0.128 (inactive) in assay [2]; -0.663 (inactive) in assay [3]; 0.364 (inactive) in [4]; 0.0627 (inactive) in assay [6]; 0.111 (inactive) in assay [14].

(Values after PubChem BioAssay.)
